Screens as filed in PubChem.
An excerpt weighted towards active compounds, which were near 2.3% of everything screened.
m-calpain inh: inhibitors of pig calpain II, primary screen, biochemical, fluorogenic peptide substrate, 1536-well; purified calpain II, 30 min; hit rate 0.37% among 220,000; inhibition, % at 16 µM;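 active = inhibition above about 50%, limit read from the data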
Cardio protect: cardioprotection against H2O2-induced cell death, primary screen, uHTS, H9c2 cells, ATPLite luminescence. H9c2 cardiomyocytes, H2O2 injury protection, 2 h. hit rate 0.63% among 360,000. protection from H2O2 cell death, % at 20 µM;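 active = compounds giving at least 50% protection of heart cells from peroxide-induced death in the single-dose screen, raw or plate-pattern-corrected value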
beta cell repl: inducers of MIN6 beta-cell proliferation, primary screen, ATP luminescence, uHTS. MIN6 cells proliferation, ATPlite luminescence, 48 h; cells starved in 0.2% serum; 100% = growth in 10% serum. proliferation, % at 10 µM. hit rate 0.29% among 330,000. AID 2380, 2010;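 active = compounds whose signal lies at least 3.5 SD above the mean of all wells on their plate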
FAS-TE inh: FAS thioesterase domain inhibitors, primary screen, biochemical, fluorescence intensity, uHTS; Fatty acid synthase (Homo sapiens), P49327; recombinant FAS-TE, OMFH fluorogenic substrate, fluorescence endpoint; inhibition, % at 15 µM; hit rate 0.67% among 360,000;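 active = compounds whose normalised, plate-corrected inhibition of enzyme fluorescence in the single-dose primary screen is 50% or more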
Target sequence (P49327 whole entry, looked up, the tested form may be a part): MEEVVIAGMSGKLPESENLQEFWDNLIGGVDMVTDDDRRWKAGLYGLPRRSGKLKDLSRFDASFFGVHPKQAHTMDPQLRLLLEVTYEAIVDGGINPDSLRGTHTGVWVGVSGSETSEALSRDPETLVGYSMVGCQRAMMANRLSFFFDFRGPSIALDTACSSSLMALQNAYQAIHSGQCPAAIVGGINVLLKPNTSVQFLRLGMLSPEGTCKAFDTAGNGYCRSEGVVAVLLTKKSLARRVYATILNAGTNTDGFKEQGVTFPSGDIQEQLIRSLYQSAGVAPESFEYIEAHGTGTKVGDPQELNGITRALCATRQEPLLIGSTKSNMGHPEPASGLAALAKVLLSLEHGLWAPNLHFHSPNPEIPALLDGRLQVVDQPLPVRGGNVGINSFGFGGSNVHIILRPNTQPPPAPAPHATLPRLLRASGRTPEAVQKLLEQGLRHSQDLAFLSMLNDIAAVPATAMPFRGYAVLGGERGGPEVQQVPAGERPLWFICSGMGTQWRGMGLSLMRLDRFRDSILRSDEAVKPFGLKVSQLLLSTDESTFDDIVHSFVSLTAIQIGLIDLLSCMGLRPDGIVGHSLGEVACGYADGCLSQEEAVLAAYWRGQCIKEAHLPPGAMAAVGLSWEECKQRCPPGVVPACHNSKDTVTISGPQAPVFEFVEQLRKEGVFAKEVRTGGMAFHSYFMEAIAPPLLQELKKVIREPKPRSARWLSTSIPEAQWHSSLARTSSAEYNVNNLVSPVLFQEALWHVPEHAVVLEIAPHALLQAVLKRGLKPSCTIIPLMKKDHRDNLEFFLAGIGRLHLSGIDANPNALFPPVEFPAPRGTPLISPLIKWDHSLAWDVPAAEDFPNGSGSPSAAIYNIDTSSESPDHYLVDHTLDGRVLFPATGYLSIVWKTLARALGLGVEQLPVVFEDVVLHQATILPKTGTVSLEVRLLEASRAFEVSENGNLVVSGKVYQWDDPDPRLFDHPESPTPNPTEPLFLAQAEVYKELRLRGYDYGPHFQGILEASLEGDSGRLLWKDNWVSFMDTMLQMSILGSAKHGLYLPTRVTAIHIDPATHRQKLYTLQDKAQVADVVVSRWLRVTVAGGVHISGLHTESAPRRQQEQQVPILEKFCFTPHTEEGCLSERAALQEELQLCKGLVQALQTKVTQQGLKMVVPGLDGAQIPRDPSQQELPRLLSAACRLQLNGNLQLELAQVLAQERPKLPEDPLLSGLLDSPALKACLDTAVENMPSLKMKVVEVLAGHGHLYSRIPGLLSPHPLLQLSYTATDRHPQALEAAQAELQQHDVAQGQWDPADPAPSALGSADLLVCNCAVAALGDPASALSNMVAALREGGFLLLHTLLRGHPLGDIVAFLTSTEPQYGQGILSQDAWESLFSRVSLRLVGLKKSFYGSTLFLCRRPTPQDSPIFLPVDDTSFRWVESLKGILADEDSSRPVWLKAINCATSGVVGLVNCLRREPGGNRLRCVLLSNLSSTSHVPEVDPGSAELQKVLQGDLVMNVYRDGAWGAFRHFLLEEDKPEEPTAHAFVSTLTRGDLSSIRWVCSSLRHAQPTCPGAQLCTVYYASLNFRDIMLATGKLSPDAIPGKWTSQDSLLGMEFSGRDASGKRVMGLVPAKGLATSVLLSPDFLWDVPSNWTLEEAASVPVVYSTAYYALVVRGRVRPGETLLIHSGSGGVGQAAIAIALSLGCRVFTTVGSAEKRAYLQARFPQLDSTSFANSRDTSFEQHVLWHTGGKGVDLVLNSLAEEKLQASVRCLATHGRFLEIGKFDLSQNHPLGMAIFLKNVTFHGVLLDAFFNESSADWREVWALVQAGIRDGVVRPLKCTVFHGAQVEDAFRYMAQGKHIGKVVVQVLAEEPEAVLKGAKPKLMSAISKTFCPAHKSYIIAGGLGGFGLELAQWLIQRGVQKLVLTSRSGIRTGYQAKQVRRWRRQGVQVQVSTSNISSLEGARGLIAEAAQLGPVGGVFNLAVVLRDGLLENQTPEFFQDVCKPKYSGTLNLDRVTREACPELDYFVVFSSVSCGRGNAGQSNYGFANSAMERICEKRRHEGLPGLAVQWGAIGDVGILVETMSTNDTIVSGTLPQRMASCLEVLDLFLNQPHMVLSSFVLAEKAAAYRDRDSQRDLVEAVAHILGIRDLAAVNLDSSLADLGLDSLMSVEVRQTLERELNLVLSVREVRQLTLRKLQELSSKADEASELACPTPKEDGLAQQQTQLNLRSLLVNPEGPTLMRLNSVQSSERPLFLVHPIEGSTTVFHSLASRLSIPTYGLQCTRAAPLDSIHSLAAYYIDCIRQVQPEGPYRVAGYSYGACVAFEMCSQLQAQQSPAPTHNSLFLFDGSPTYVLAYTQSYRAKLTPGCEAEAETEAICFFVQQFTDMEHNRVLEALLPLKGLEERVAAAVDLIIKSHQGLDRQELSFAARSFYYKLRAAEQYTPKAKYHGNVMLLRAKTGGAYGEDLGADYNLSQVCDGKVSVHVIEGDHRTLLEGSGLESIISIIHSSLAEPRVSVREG
H9c2 TAG inh: inhibitors of triacylglycerol accumulation, primary screen, cell-based, uHTS, fluorescence, H9c2 | H9c2 cells, Nile Red lipid (TAG) fluorescence; cells loaded with 200 µM oleic acid | inhibition, % at 12.5 µM | hit rate 0.66% among 230,000 | AID 651582, 2012;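 active = pattern-corrected inhibition of lipid staining of at least 50% with the nuclear-stain viability signal not falling by more than 50%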
aDG glyco act: activators of alpha-DG glycosylation, primary screen, uHTS, Pro5-aDG cells, AlphaScreen. alpha-DG glycosylation AlphaScreen (IIH6); 0% Pro5, 100% B10-LARGE cell signal. AID 624168, 2012. activation, % at 10 µM. hit rate 0.22% among 360,000;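 active = activation of at least 8% versus controls, or a plate z-score of at least 8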;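 note: Pro5 are CHO cells carrying HIG-tagged alpha-DG that lacks glycosylation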
TAG conf: triacylglycerol accumulation inhibitors, retest, confirmation, cell-based, single concentration, Nile Red fluorescence, H9c2. shares compounds with H9c2 TAG inh. H9c2 lipid accumulation; cells loaded with 200 µM oleic acid. inhibition, % at 12.5 µM. hit rate 71% among 990. AID 651629, 2012;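 active = mean inhibition across replicates of 40% or more; inactive = mean inhibition below 40%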
A number is an active result; n = inactive; x = not tested or not shown.

SMILES	m-calpain inh	Cardio protect	beta cell repl	FAS-TE inh	H9c2 TAG inh	aDG glyco act	TAG conf
N#Cc1cn(-c2ccccc2)nc1-c1ccc2c(c1)OCCO2	n	n	n	n	59	n	n
CC1(C(=O)NCc2ccco2)Cc2c(-c3ccc(C(N)=O)cc3)ccnc2O1 (centres undefined)	x	n	x	n	n	n	x
CN1CCN(c2ccc([N+](=O)[O-])cc2C(=O)c2ccc(Cl)cc2)CC1	n	n	n	n	54	n	49
CCC(=O)Nc1c(-c2ccc(OC)cc2)c(=O)c2ccccc2n1C	n	n	n	n	61	n	n
CSC1=C(C#N)C(c2ccccc2C)C(C#N)=C(N)N1 (centres undefined)	n	n	n	n	55	n	n
O=C(Nc1nnc(-c2ccc3c(c2)CCCC3)o1)c1ccccc1Cl	n	n	n	n	n	n	x
NNC(=O)Cn1c(-c2nonc2N)nc2ccccc21	n	n	n	n	n	n	x
CCOc1ccc(CCNC(=O)CN2CCN(Cc3ccccc3C)C2=O)cc1OCC	n	n	n	n	60	n	54
COc1cccc2cc(C(=O)OCc3ccccc3)c(=O)oc12	x	n	n	n	x	n	x
CCCCn1c(N)c(N(CCOC)C(=O)C2CC(=O)N(c3cccc(SC)c3)C2)c(=O)[nH]c1=O (centres undefined)	x	n	n	n	n	n	x
CCc1cc2c3c(c1)C1(C(=O)N3C(C)(C)C=C2C)C(C#N)=C(N)Oc2[nH]c(=O)[nH]c(=O)c21 (centres undefined)	n	n	n	n	51	n	49
CCCCCC(=O)N1C[C@H](n2cc(COC(=O)c3ccccc3)nn2)[C@@H](O)C[C@@H]1c1ccc(Cl)cc1	x	n	x	n	n	n	x
C=CCC[C@@H](Cc1ccc(F)cc1)C(=O)OC[C@@H](NC(=O)[C@@H](CC=C)CC(=O)N[C@H](CO)Cc1ccccc1)C(C)(C)C	x	n	n	n	62.1	n	66.3
COc1ccc(OC)c(NS(=O)(=O)c2ccc(N3CCCC3=O)cc2)c1	n	n	n	n	57	n	42
CC1(C(=O)NS(=O)(=O)c2ccccc2Cl)CCN1C(=O)Cc1cccc2ccccc12 (centres undefined)	x	n	x	n	n	n	x
C=CC[C@@H](CC(=O)N(CCO)Cc1ccccc1)C(=O)N[C@H](COC(=O)[C@@H](CC=C)Cc1ccc(F)cc1)Cc1ccccc1	x	n	n	n	58.9	n	68.4
O=C(c1ccc(Cl)cc1)c1cc([N+](=O)[O-])ccc1N1CCOCC1	n	n	n	n	n	n	x
COc1ccc(Cc2nc3ccc(C(=O)NCc4cccc(C)n4)cc3o2)cc1OC	x	n	x	n	n	n	x
Cc1nn(C)c(C)c1NC(=S)Nc1ccc(S(=O)(=O)Nc2ncccn2)cc1	x	n	n	n	n	n	x
COc1ccc(N(C(=O)c2snc(C(N)=O)c2N)C(C(=O)NC2CCCC2)c2ccc3ncccc3c2)cc1 (centres undefined)	x	n	n	n	x	n	x
CCOC(=O)C1CCCN(CC(=O)NC2=Nc3ccccc3N=C(C)C2c2ccccc2)C1 (centres undefined)	n	n	n	n	n	n	x
COC(=O)c1ccc(/C=C/c2c(-c3ccsc3)oc3ccc(N4CCOCC4)cc23)cc1	x	n	n	n	60	n	54
OCc1ccccc1-c1cccc2nccn12	x	n	x	n	n	n	x
Cc1occc1C(=O)NC(C)CCc1ccccc1 (centres undefined)	n	n	n	n	51	n	54
COCc1cccc(-c2csc(C(O)c3ccc(OC)cc3)n2)c1 (centres undefined)	x	n	x	n	n	n	x
SMILES	m-calpain inh	Cardio protect	beta cell repl	FAS-TE inh	H9c2 TAG inh	aDG glyco act	TAG conf
OCCCn1c(C2CCCN2c2nc(-c3ccc(F)cc3)cs2)nc2cc(C(F)(F)F)ccc21 (centres undefined)	x	n	n	n	60.1	n	57.0
Cc1ccc(/C=N/NC(=O)c2c(C)nc3ccc(Br)cn23)cc1	x	n	n	n	55.6	n	57.7
CC(=O)N/C(=C/c1ccc(OS(=O)(=O)c2ccc(C)cc2)cc1)C(=O)Nc1ccc(C(=O)O)cc1	n	n	n	n	n	n	x
Nc1ccc(C#Cc2c(-c3ccsc3)oc3ccc(N4CCOCC4)cc23)cc1	x	n	n	n	51	n	53
O=C(O)CSc1nnc(-c2cccc(S(=O)(=O)N3CCOCC3)c2)n1-c1cccc(Cl)c1	n	n	n	n	n	n	x
Cn1nnnc1Sc1ncnc2scc(-c3ccc(-c4ccccc4)cc3)c12	x	n	n	n	59	n	n
COc1cc(Cn2c(-c3nonc3N)nc3ccccc32)ccc1C	n	n	n	n	66	n	62
c1ccc(-c2nc(N3CCOCC3)cc(N3CCOCC3)n2)cc1	n	n	n	n	51	n	54
Cc1ccccc1CSCC(=O)NNC(=S)NCC1CCCO1 (centres undefined)	x	n	n	n	n	n	x
O=[N+]([O-])c1ccccc1S(=O)(=O)N1CCc2ccccc2C1	n	n	n	n	n	n	x
CSC1=C(C#N)C(c2ccccc2Cl)C2=C(N1)c1ccccc1C2=O (centres undefined)	n	n	n	n	n	n	x
C=CC[C@@H](CC(=O)N(CCO)Cc1ccccc1)C(=O)N[C@@H](COC(=O)[C@@H](CC=C)Cc1ccc(F)cc1)Cc1ccccc1	x	n	n	n	74.8	n	62.5
C[C@@H]1CN([C@@H](C)CO)C(=O)c2cc(C#Cc3cccc(F)c3)cnc2O[C@@H]1CN(C)CC1CCOCC1	x	n	x	n	n	n	x
Cc1ccc(NC(=O)CSc2nc3ccc(Nc4nc(N5CCOCC5)nc(N5CCOCC5)n4)cc3s2)cc1	x	n	n	n	84	n	86
COc1ccc([N+](=O)[O-])cc1NC(=O)C(C)N(C)Cc1ccc(Br)cc1 (centres undefined)	n	n	n	n	x	n	x
O=C(Cc1ccccc1F)Nc1nc(-c2cccs2)cs1	n	n	n	n	n	n	x
